Source: PubChem
Sampled rows, rich in hits. Any-hit rate of the full collection: about 19%.
TDP1 cell CPT – DT40-hTDP1 cell growth loss with CPT; chicken DT40 Tdp1-/-;hTDP1 cells + 20 nM CPT, ATP luminescence, 48 h; Potency, µM (series often up to 46.2 µM), usual class: inhibitors; 420,000 compounds, 12% hits; also: nearly all actives have a fitted effect of over 55% in size
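Cell growth measured by CellTiter-Glo luminescence after a minimum 48 h, 37 C compound exposure with 20 nM CPT in Tdp1-knockout DT40 cells stably expressing hTDP1, seeded 400/well; qHTS titration format.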
HT1080NT lethal – kills 2HG-producing HT-1080-NT fibrosarcoma cells; HT-1080-NT fibrosarcoma viability, CellTiter-Glo ATP luminescence, 48 h; 360,000 compounds, 1.6% hits; Potency, µM (top dose mostly 46.1 µM), hits mostly cytotoxic; AID 686970;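 also: NT is the 2HG producing partner of a matched IDH1 knockdown line; nearly all actives have a fitted effect of over 55% in size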
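A 48-hour cytotoxicity screen used HT-1080-NT cells plated 2 hours before compound delivery. ATP-based CellTiter-Glo luminescence measured viability, normalized to DMSO and no-cell controls.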
HT1080 IDH1KD tx – kills HT-1080 cells with IDH1 knockdown. HT-1080 IDH1 knockdown viability, ATP luminescence, 48 h. Potency, µM (series often up to 46.1 µM), hits mostly cytotoxic. 360,000 compounds, 2% hits
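Luminescent ATP read-out (CellTiter-Glo, 10 min at room temperature) after 48 h compound exposure at 37 °C gave viability of IDH1-knockdown HT-1080 cells. Activity was normalised to DMSO and cell-free wells, then fitted as concentration-response curves.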
DT40 TDP1 no CPT – qHTS for Inhibitors of human tyrosyl-DNA phosphodiesterase 1 (TDP1): qHTS in cells in absence of CPT; DT40 Tdp1-/- hTDP1 cells, no CPT, ATP luminescence, 48 h; Potency, µM (series often up to 46.2 µM), most hits filed as inhibitors; 420,000 compounds, 15% hits; also: nearly all actives have a fitted effect of over 55% in size
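DT40 Tdp1-/-;hTDP1 cells, no CPT (DMSO vehicle only), 400 cells/well; compounds pin-transferred; ≥48 hr, 37 °C; CellTiter-Glo 30 min RT dark, luminescence read.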
IL-1B inflam inh – inhibitors of inflammasome signaling (IL-1 beta secretion) | AID 743279 | 360,000 compounds, 4.7% hits | THP-1 LPS/ATP IL-1B secretion, AlphaLISA, 16 h; hits give low values | activity change, % at 57.5 µM; in the data active = activity change below about -50%; inconclusive = mostly about -30% to -49%
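Secreted IL-1B measured by AlphaLISA bead assay after 16 h compound exposure of THP-1 cells; compounds (final up to 57.5 uM) added 1 h before LPS (250 ng/mL) and ATP (1.25 mM) stimulation; lower signal means less secretion.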
Numbers stand for hits; i = inactive; ? = inconclusive; nt = no result shown. Unless noted, calls follow the shape of the dose curve; as a rule, active = well fitted curve in the direction sought with a large enough effect; inconclusive = small, poorly fitted or top-dose-only effect, or another doubt; inactive = no such curve, though single readings can be large; an effect the other way counts as inactive or inconclusive.

SMILES	TDP1 cell CPT	HT1080NT lethal	HT1080 IDH1KD tx	DT40 TDP1 no CPT	IL-1B inflam inh
CC[C@]1(C(=O)OC)[C@H]2C(=O)N(C)C(=O)[C@H]2[C@H]2CN=C(SCc3ccc(C)cc3)N21	i	i	i	i	i
O=C1Nc2cc3c(cc2C1=O)sc1ccccc13	20.6µM	i	i	29.1µM	nt
COc1cccc(COC(=O)C2CC(=O)N(Cc3ccccc3)C2)c1OC (stereo unspecified)	i	i	i	i	i
COc1ccc(S(=O)(=O)NC(N)=NCCc2ccccc2)cc1	?	i	i	i	i
COc1ccc(S(=O)(=O)N2CCCOC2CNC(=O)C(=O)NCCc2ccco2)cc1C (stereo unspecified)	5.8µM	16.4µM	18.4µM	7.31µM	i
CC(=O)C1=C(O)C(=Cc2ccccc2)OC1=O	i	i	i	?	i
O=C(NC(=S)N(CCc1ccccc1)CCc1ccccc1)c1ccco1	18.4µM	i	i	11.6µM	i
CC(=O)c1ccc(Nc2nc(C(C)N)cs2)cc1 (stereo unspecified)	i	i	i	i	i
Cc1ccc(S(=O)(=O)NC(=O)c2cccc(N(C)C)c2)cc1	i	i	i	i	i
CCCN(CCC)CC(O)Cn1cc(/C=C/C(=O)c2ccc(OCC)cc2)c2ccccc21 (stereo unspecified)	5.8µM	nt	nt	5.2µM	nt
Cc1noc(C)c1S(=O)(=O)N1CCC(C(=O)NC2CCN(Cc3ccccc3)CC2)CC1	?	i	?	11µM	i
COc1ccccc1NS(=O)(=O)c1cccc(NC(=O)c2nc3nc(C)cc(C)n3n2)c1	23.1µM	i	i	13µM	i
COc1cccc(OCC(O)CN2CCN(C(c3ccccc3)c3ccccc3)CC2)c1 (stereo unspecified)	?	i	i	13µM	i
Cc1cnc(CNc2nc(-c3ccoc3)nc3ccccc23)cn1	i	nt	nt	?	nt
COc1ccc2[nH]c3c(=O)n(/N=C/[C@H]4C(C)C=C(C)CC4C)c(=O)[nH]c3c2c1 (stereo partly specified)	18µM	?	?	16µM	-58
O=C(O)[C@@H]1Cc2ccccc2N1	i	i	i	i	i
CCOc1ccc(Nc2nc3ccccc3n3cnnc23)cc1	?	i	i	23µM	i
COc1ccc(CN2C(=O)C(CC(=O)NC3CCCC3)CC(C(=O)N(C(C)C)C(C)C)=C2C)cc1 (stereo unspecified)	?	i	i	?	i
O=C(NC1CCN(Cc2ccccc2)CC1)C1CCN(S(=O)(=O)c2ccccc2)CC1	i	i	i	?	i
Cn1c(=O)n(C)c2cc(N3CCOCC3)c(NS(=O)(=O)c3ccc(C(C)(C)C)cc3)cc21	7.3µM	nt	nt	4.1µM	nt
O=C(NCCc1ccccc1)C(=O)NCC1OCCN1S(=O)(=O)c1ccc(Br)cc1 (stereo unspecified)	?	i	i	16.4µM	i
Cc1ccc(S(=O)(=O)N2CC(CO)=CCC2c2ccccc2)cc1 (stereo unspecified)	?	i	i	?	i
COc1ccc(-c2nc3c4ccccc4ccn3c2Cc2ccc(C)cc2)cc1OC	?	?	?	21µM	i
COc1cc(/C=C(\C#N)c2nc3ccccc3[nH]2)ccc1OCc1cccc(C(F)(F)F)c1	12µM	nt	nt	9.2µM	nt
COc1ccc(/C=C/C(=O)c2ccc(O)cc2)cc1COc1ccc(F)cc1	?	?	?	?	-98.0
SMILES	TDP1 cell CPT	HT1080NT lethal	HT1080 IDH1KD tx	DT40 TDP1 no CPT	IL-1B inflam inh
N[C@@H](C(=O)O)[C@H](CC(=O)O)c1ccc(Cl)cc1	i	nt	nt	i	nt
COc1cccc(C2=CC(=O)C[C@H](c3ccc(Cl)cc3)C2)c1OC	23µM	i	i	?	?
COCCNC(=O)Cn1cc(C(=O)c2ccco2)c2ccccc21	i	i	i	i	i
COC(=O)c1[nH]c2ccc(C)cc2c1NC(=O)CN1CCN(c2ccccc2)CC1	16µM	i	i	23µM	i
c1ccc(CCc2cn(C[C@H]3CC[C@@H]([C@@H]4CC[C@H](Cn5cc(CCc6ccccc6)nn5)O4)O3)nn2)cc1	?	i	i	15µM	i
CCOc1ccccc1NC(=O)C1CCN(c2nc(-c3ccc(OC)cc3)no2)CC1	?	i	i	i	i
O=C(NCCN1CCOCC1)c1cnn(-c2nccc(-c3ccccc3C(F)(F)F)n2)c1C1CC1	i	nt	nt	i	nt
O=Cc1ccc2cccnc2n1	?	i	i	?	i
CCCN1CCN(S(=O)(=O)c2ccc3c(c2)NC(=O)C(C)C(=O)N3)CC1 (stereo unspecified)	i	i	i	?	i
COc1cc2c(cc1O)C(Cc1ccc(O)cc1)[N+](C)(C)CC2 (stereo unspecified)	i	nt	nt	i	nt
